From PubChem BioAssay (NCATS)
Inconclusive results are not listed. Calls of active or inactive are those of the source. Unless noted, calls come from the whole dose curve; as a rule, active = well fitted curve in the direction sought with a large enough effect; inconclusive = small, poorly fitted or top-dose-only effect, or another doubt; inactive = no such curve, though single readings can be large; an effect the other way counts as inactive or inconclusive.

Legend:
[1] = Cell Viability - BJ (AID 421; calls by dose curve;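 note: potency is the fitted concentration of half-maximal effect; cells exposed to compound for 40 hours at 37 °C before readout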); conditions: BJ fibroblast viability, qHTS
Summary of the method: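 Quantitative HTS: ATP depletion in BJ cells after 40 hr compound exposure in complete culture medium, detected with CellTiter-Glo; AC50 from standard Hill fits.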

[2] = Cell Viability - Jurkat (AID 426;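 active = dose-dependent loss of cell ATP signal giving a full or clear fitted curve, ranked by lower potency value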;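 note: potency is the fitted concentration of half-maximal effect; cells exposed to compound for 40 hours at 37 °C before ATP read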); conditions: qHTS
Summary of the method: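 Jurkat (Clone E6-1) cells, 5000/well in complete medium, exposed to compounds for 40 hr at 37C; intracellular ATP measured by CellTiter-Glo luminescence after 20 min at room temperature. AC50 from Hill fits.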

[3] = Cell Viability - Hek293 (AID 427;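 active = compounds whose dose-response curve shows a full or clear partial loss of cell viability, called from curve shape rather than a numeric limit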;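 note: potency is the fitted concentration of half-maximal effect; cells exposed to compound for 40 hours at 37 °C before reading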); conditions: qHTS
Summary of the method: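 AC50 values derive from Hill-modelled concentration-response of ATP-based luminescence, normalized between DMSO-only and 100 uM tamoxifen controls. Cells were exposed in complete culture medium for 40 hr at 37 °C before detection.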

[4] = Cell Viability - SK-N-SH (AID 435; calls by dose curve;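 note: potency is the fitted concentration of half-maximal effect; compound exposure lasted 40 h at 37 °C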); conditions: SK-N-SH neuroblastoma cell viability qHTS
Summary of the method: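 SK-N-SH neuroblastoma cells (1500/well) treated 40 h at 37 °C in complete medium; viability read as cellular ATP by CellTiter-Glo luminescence. Normalized to DMSO and 100 uM tamoxifen; AC50 from Hill fits of qHTS concentration-response.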

[5] = Cellular Toxicity (caspase-3) Jurkat (AID 655); conditions: Jurkat caspase-3 activation, luminescence; caspase-3 activation: at 92.2 µM (top of the series), DMSO = 0%, tamoxifen = 100%;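 note: cells exposed to compound for 16 h at 37 °C before reading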
Summary of the method: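 Jurkat cells (5000/well) in complete medium exposed 16 h at 37 C; caspase-3/7 activity read by Caspase-Glo luminescence after 20 min at room temperature. Normalized to DMSO and 100 uM tamoxifen; AC50 from Hill fits.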

[6] = Cellular Toxicity (caspase-3) SHSY5Y (AID 657); conditions: SH-SY5Y caspase-3 activation, DMSO zero, 10 µM staurosporine = 100%; series mostly up to 91.7 µM
Summary of the method: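 SH-SY5Y human neuroblastoma cells, 1500/well, exposed to compound for 16 hours at 37 °C in complete medium. Caspase-3/7 activity read by Caspase-Glo luminescence after 1 hr at room temperature, normalized to DMSO and 10 uM staurosporine; AC50 from Hill fit.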

[7] = Cellular Toxicity (caspase-3) BJ (AID 658); conditions: BJ fibroblasts, luminescence, normalized: DMSO 0%, staurosporine 100%; series mostly up to 91.7 µM
Summary of the method: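 Readout: Caspase-Glo 3/7 luminescence increase in BJ cells after 16 hr treatment at 37 °C. Staurosporine and tamoxifen served as positive controls; AC50 values came from Hill modelling of data normalized to DMSO and 10 uM staurosporine.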

[8] = Cellular Toxicity (caspase-3) N2a (AID 665); conditions: N2a cells, luminescence, normalized: DMSO 0%, 10 µM staurosporine 100%; series mostly up to 92.2 µM;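 note: compound exposure lasted 16 h at 37 °C before readout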
Summary of the method: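 Mouse N2a neuroblastoma cells, 1500 per well, treated 16 h at 37 °C in complete medium; caspase-3/7 activity by Caspase-Glo luminescence after 1 h. Normalized to DMSO and 10 uM staurosporine; AC50 from Hill fits.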

[9] = Cellular Toxicity (caspase-3) Renal Proximal Tubule (AID 667); conditions: renal proximal tubule cells; series mostly up to 91.7 µM;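 note: cells exposed to compound for 16 hours at 37 °C before detection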
Summary of the method: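 Freshly isolated primary rat kidney proximal tubule cells, 1000/well, treated 16 hr at 37 °C, then Caspase-Glo 3/7 luminescence after 1 hr. Normalized to DMSO and 10 uM staurosporine; AC50 from Hill fit.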

[10] = MultiTox-Fluor Cytotoxicity Assay - LYMP1-001 - Dead Cells (AID 946); conditions: LYMP1-001 lymphoblastoid cells, dead-cell protease fluorescence; series mostly up to 92.2 µM;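 note: 0% = DMSO and 100% = tetraoctylammonium bromide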
Summary of the method: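 In this qHTS, 15 uM tetraoctylammonium bromide defined 100% and DMSO defined basal activity. Lymphoblastoid cells (LYMP1-001, 2500 per well) received compound for 16 hr at 37 C before a fluorogenic dead-cell substrate readout at 485/520 nm.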

[11] = Cell Viability - LYMP1-002 - Assay at 16 hr (AID 948); conditions: LYMP1-002 lymphoblastoid cell viability; series mostly up to 92.2 µM;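 note: 0% = DMSO alone and full effect = 92 µM tetraoctylammonium bromide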
Summary of the method: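 LYMP1-002 human lymphoblastoid cells, 2500/well, were treated with compounds for 16 hr at 37 C in complete medium. Viability was read as intracellular ATP by CellTiter-Glo luminescence, and AC50 was derived from a Hill fit to concentration-response data.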

[12] = MultiTox-Fluor Cytotoxicity Assay - LYMP1-003 - Dead Cells (AID 961); conditions: LYMP1-003 lymphoblastoid cells, dead-cell protease fluorescence; series mostly up to 92.2 µM;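 note: 0% = DMSO and 100% = tetraoctylammonium bromide; nearly all actives have a fitted effect of over 70% in size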
Summary of the method: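 Acute toxicity is scored as increased dead-cell protease activity in human lymphoblastoid LYMP1-003 cells after 16 h compound exposure in complete culture medium. Activity is normalized to DMSO basal and 15 uM tetraoctylammonium bromide as full response.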

[13] = Cell Viability - LYMP1-003 - Assay at 24 hr (AID 963); conditions: LYMP1-003 lymphoblastoid cell viability; series mostly up to 92.2 µM;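 note: plate controls were DMSO only for no effect and tetraoctylammonium bromide positive control for full effect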
Summary of the method: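 Human lymphoblastoid LYMP1-003 cells, 2500/well, treated 24 h at 37 C in complete medium. Viability read as intracellular ATP by CellTiter-Glo luminescence after 30 min at room temperature; AC50 from Hill-equation fits of qHTS concentration-response.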

[14] = Cell Viability - LYMP2-013 (AID 970); conditions: LYMP2-013 lymphoblastoid cells viability; series mostly up to 92.2 µM;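 note: 0% = DMSO only and full inhibition = tetraoctylammonium bromide control; nearly all actives have a fitted effect of over 55% in size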
Summary of the method: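 Human lymphoblastoid LYMP2-013 cells, 2500/well, treated 24 h at 37 C in complete medium; viability as intracellular ATP by CellTiter-Glo luminescence after 30 min. AC50 from Hill fits of qHTS concentration-response.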

[15] = Cell Viability - LYMP2-016 (AID 984); conditions: LYMP2-016 lymphoblastoid cell viability, qHTS; series mostly up to 92.2 µM;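 note: cells exposed to compound for 24 hours at 37 °C; % is set by controls: 0 for no effect and ±100 for the full control effect; nearly all actives have a fitted effect of over 55% in size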
Summary of the method: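 Human lymphoblastoid LYMP2-016 cells, 2500 per well, treated with compounds for 24 h at 37 C. Viability read as intracellular ATP by CellTiter-Glo luminescence after 30 min at room temperature; AC50 from Hill fits of concentration-response.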

[16] = Cell Viability - LYMP1-002 - Assay at 24 hr (AID 993); conditions: LYMP1-002 lymphoblastoid cells viability; series mostly up to 92.2 µM; note: % is set by controls: 0 for no effect and ±100 for the full control effect
Summary of the method: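 Human lymphoblastoid LYMP1-002 cells (2500/well) treated 24 h at 37 °C; viability as intracellular ATP by CellTiter-Glo luminescence. Tetraoctylammonium bromide as positive control; AC50 from Hill-equation fits of qHTS concentration-response.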

[17] = qHTS Assay for Identification of Small Molecule Inducers of Hypoxia Response (AID 2120; active = well fitted curve in the direction sought with a large enough effect in the signal ratio, with a control signal flat, not every such curve was filed as active; the % refers to the signal ratio; note: 0% is about no effect); conditions: hypoxia response reporter cells, beta-lactamase ratio readout; series mostly up to 104 µM
Summary of the method: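 HRE-bla ME-180 cells in Opti-MEM with 0.5% dialyzed FBS, pre-plated 4-5 h, then compound titration for 17 h at 37 degrees Celsius. CCF4 loaded 2.5 h at room temperature; 460/530 nm ratio gave %Activity and AC50 for induction.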

[18] = target: Peroxisome proliferator-activated receptor alpha (Homo sapiens) (UniProt Q07869); test: qHTS assay for small molecule agonists of the peroxisome proliferator-activated receptor alpha (PPARalpha) signaling pathway (AID 651778); conditions: PathHunter PPARalpha complementation, chemiluminescence, 6 h; hits give high values; note: % of control where 0% means no effect
Chain of Peroxisome proliferator-activated receptor alpha (Homo sapiens) (Q07869 whole entry, looked up): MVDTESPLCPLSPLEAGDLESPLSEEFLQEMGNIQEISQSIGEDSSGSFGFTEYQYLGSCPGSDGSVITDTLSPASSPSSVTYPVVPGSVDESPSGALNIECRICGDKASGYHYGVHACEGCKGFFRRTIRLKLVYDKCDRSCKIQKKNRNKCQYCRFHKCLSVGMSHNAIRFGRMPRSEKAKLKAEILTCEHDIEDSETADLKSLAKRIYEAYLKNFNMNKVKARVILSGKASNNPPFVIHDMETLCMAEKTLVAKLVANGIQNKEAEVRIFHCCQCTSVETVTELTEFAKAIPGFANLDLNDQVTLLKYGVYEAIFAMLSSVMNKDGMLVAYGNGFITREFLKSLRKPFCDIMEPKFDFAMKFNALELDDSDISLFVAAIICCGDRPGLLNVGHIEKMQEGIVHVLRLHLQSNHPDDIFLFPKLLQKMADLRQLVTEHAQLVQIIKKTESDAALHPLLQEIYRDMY
Summary of the method: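 Chemiluminescence from complemented enzyme reported PPARalpha activation in cells after 6 hr of compound treatment at 37 C. The detection reagent was incubated for 60 min at room temperature, and compounds were scored as agonists.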

[19] = qHTS assay for cell viability of HEK293 cells (AID 743288); conditions: ATP luminescence (CellTiter-Glo), 18 h, hits give low values; note: % is set by controls: 0 for no effect and ±100 for the full control effect; nearly all actives have a fitted effect of over 50% in size
Summary of the method: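 Parental HEK293 cells, 2,000 per well, preincubated at least 5 h at 37 C, then exposed to compounds in DMSO for 18 h at 37 C. Viability by CellTiter-Glo ATP luminescence after 30 min at room temperature.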

[20] = qHTS assay for cell viability of the p53RE-bla HCT-116 cell line (AID 743292); conditions: p53RE-bla HCT-116 viability, ATP luminescence, 16 h; series mostly up to 95 µM; note: % is set by controls: 0 for no effect and ±100 for the full control effect; nearly all actives have a fitted effect of over 55% in size
Summary of the method: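 Readout: CellTiter-Glo luminescence after 30 min RT. Treatment: compounds in DMSO, 16 h, 37 C. Cells: CellSensor p53RE-bla HCT-116, 4,000/well, preincubated 5 h.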

O=NN1CCCCC1
inactive: Potency [1] > 92 µM | Potency [2] > 92 µM | Potency [3] > 92 µM | Potency [4] > 92 µM | caspase-3 activation [5] 1.18% | outcome [6] | outcome [7] | outcome [8] | outcome [9] | outcome [10] | outcome [11] | Potency [12] | outcome [13] | Potency [14] | Potency [15] | Potency [16] | Potency [17] | max response [18] -3.04% | max response [19] -2.6% | Potency [20]

C=CCCl
inactive: Potency [1] > 92 µM | Potency [2] > 92 µM | Potency [3] > 92 µM | Potency [4] > 92 µM | caspase-3 activation [5] 0.433% | outcome [6] | outcome [7] | outcome [8] | outcome [9] | outcome [10] | outcome [11] | Potency [12] | outcome [13] | Potency [14] | Potency [15] | Potency [16] | Potency [17] | max response [18] -5.35% | max response [19] 2.61% | Potency [20]

O=C(Cl)OCc1ccccc1
inactive: Potency [1] > 92 µM | Potency [2] > 92 µM | Potency [3] > 92 µM | Potency [4] > 92 µM | caspase-3 activation [5] 0.751% | outcome [6] | outcome [7] | outcome [8] | outcome [9] | outcome [10] | outcome [11] | Potency [12] | outcome [13] | Potency [14] | Potency [15] | Potency [16] | Potency [17] | max response [18] 0.201% | max response [19] -3.33% | Potency [20]

CN(C)C(=O)Cl
inactive: Potency [1] > 92 µM | Potency [2] > 92 µM | Potency [3] > 92 µM | Potency [4] > 92 µM | caspase-3 activation [5] -1.4% | outcome [6] | outcome [7] | outcome [8] | outcome [9] | outcome [10] | outcome [11] | Potency [12] | outcome [13] | Potency [14] | Potency [15] | Potency [16] | Potency [17] | max response [18] -4.05% | max response [19] 4.48% | Potency [20]

N#CCBr
inactive: Potency [1] > 92 µM | Potency [2] > 92 µM | Potency [3] > 92 µM | Potency [4] > 92 µM | caspase-3 activation [5] 0.425% | outcome [6] | outcome [7] | outcome [8] | outcome [9] | outcome [10] | outcome [11] | Potency [12] | outcome [13] | Potency [14] | Potency [15] | Potency [16] | Potency [17] | max response [18] -0.274% | max response [19] -4.55% | Potency [20]

O=C(O)C(Cl)(Cl)Br
inactive: Potency [1] > 92 µM | Potency [2] > 92 µM | Potency [3] > 92 µM | Potency [4] > 92 µM | caspase-3 activation [5] 1.43% | outcome [6] | outcome [7] | outcome [8] | outcome [9] | outcome [10] | outcome [11] | Potency [12] | outcome [13] | Potency [14] | Potency [15] | Potency [16] | Potency [17] | max response [18] -5.37% | max response [19] 5.15% | Potency [20]

OCCCCO
inactive: Potency [1] > 92 µM | Potency [2] > 92 µM | Potency [3] > 92 µM | Potency [4] > 92 µM | caspase-3 activation [5] -0.218% | outcome [6] | outcome [7] | outcome [8] | outcome [9] | outcome [10] | outcome [11] | Potency [12] | outcome [13] | Potency [14] | Potency [15] | Potency [16] | Potency [17] | max response [18] -0.393% | max response [19] -3.14% | Potency [20]

O=S(=O)(O)F
inactive: Potency [1] > 92 µM | Potency [2] > 92 µM | Potency [3] > 92 µM | Potency [4] > 92 µM | caspase-3 activation [5] 1.63% | outcome [6] | outcome [7] | outcome [8] | outcome [9] | outcome [10] | outcome [11] | Potency [12] | outcome [13] | Potency [14] | Potency [15] | Potency [16] | Potency [17] | max response [18] -0.405% | max response [19] -2.74% | Potency [20]

N#CC(O)c1ccccc1 (stereo not given)
inactive: Potency [1] > 92 µM | Potency [2] > 92 µM | Potency [3] > 92 µM | Potency [4] > 92 µM | caspase-3 activation [5] 2.09% | outcome [6] | outcome [7] | outcome [8] | outcome [9] | outcome [10] | outcome [11] | Potency [12] | outcome [13] | Potency [14] | Potency [15] | Potency [16] | Potency [17] | max response [18] 12.9% | max response [19] 2.16% | Potency [20]

Cc1ccc(N)c(C)c1
inactive: Potency [1] > 92 µM | Potency [2] > 92 µM | Potency [3] > 92 µM | Potency [4] > 92 µM | caspase-3 activation [5] 1.21% | outcome [6] | outcome [7] | outcome [8] | outcome [9] | outcome [10] | outcome [11] | Potency [12] | outcome [13] | Potency [14] | Potency [15] | Potency [16] | Potency [17] | max response [18] -4.17% | max response [19] 1.36% | Potency [20]
